From PubChem BioAssay
DAX1 inh-1 = DAX1 (NR0B1) inhibition, primary screen | HEK293T StAR-luciferase reporter, SF-1/DAX-1 repression relief | AID 652010 | 370,000 tested, 1.1% active | inhibition, % at 6.8 µM;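 active = inhibition above the mean over all tested compounds plus 3 SD, cut at about 3.6% in these data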;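 note: 0% = DAX-1 cells with DMSO and 100% = cells lacking DAX-1 with DMSO; higher inhibition means more luminescence from relief of DAX-1 repression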
hcDAF12 agonist = H. contortus DAF-12 activation, primary screen; HEK293 hcDAF-12 lit1-tk-luc reporter, luminescence; 0% DMSO, 100% Δ7-dafachronic acid; activation, % at 6.8 µM; 370,000 tested, 1.4% active; AID 652067;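 active = activation above the mean of all tested compounds plus 3 SD, cut at about 5.5% in these data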;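 note: 100% = response to 3 µM Δ7-dafachronic acid high control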
ssDAF-12 act = activates DAF-12 receptor from parasite S. stercoralis; HEK293 ssDAF-12/GRIP1 lit1-tk-luc reporter, luminescence; % of 3 µM dafachronic acid response; activation, % at 6.8 µM; 370,000 tested, 1% active; AID 652126;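 active = activation above the mean over all tested compounds plus 3 SD, cut at about 0.9% in these data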;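 note: 0% = DMSO-only wells and 100% = 3 µM delta7-dafachronic acid wells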
DAX1 inh-2 = inhibits human nuclear receptor DAX1 | HEK293 Gal4-DAX1 luciferase reporter, luminescence | inhibition, % at 6.75 µM | 340,000 tested, 0.99% active | AID 504766;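 active = inhibition above the mean over all tested compounds plus 3 SD, cut at about 4.2% in these data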;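 note: 0% = DAX1-transfected cells with DMSO and 100% = empty-vector control cells with DMSO; inhibition shows as a rise in luminescence from relieved DAX1 repression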
hgDAF12 agonist = activates the H. glycines DAF-12 receptor ligand-binding domain; activation, % at 6.8 µM; 370,000 tested, 1.8% active; HEK293 GAL4-hgDAF12 UAS-luciferase reporter, agonist luminescence; normalized to butyrate control;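 active = activation above a cutoff set at the mean of all screened compounds plus 3 SD, cut at about 10% in these data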;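 note: 0% = DMSO wells and 100% = sodium butyrate wells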
AHR act = human AHR activation | activation, % at 5 µM | 320,000 tested, 2.5% active | AID 2796 | AHR-responsive luciferase reporter cells, luminescence; in the data active = activation above about 47%;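 note: 0% = vehicle wells and 100% = reference agonist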
Target sequence (P35869 whole entry, looked up): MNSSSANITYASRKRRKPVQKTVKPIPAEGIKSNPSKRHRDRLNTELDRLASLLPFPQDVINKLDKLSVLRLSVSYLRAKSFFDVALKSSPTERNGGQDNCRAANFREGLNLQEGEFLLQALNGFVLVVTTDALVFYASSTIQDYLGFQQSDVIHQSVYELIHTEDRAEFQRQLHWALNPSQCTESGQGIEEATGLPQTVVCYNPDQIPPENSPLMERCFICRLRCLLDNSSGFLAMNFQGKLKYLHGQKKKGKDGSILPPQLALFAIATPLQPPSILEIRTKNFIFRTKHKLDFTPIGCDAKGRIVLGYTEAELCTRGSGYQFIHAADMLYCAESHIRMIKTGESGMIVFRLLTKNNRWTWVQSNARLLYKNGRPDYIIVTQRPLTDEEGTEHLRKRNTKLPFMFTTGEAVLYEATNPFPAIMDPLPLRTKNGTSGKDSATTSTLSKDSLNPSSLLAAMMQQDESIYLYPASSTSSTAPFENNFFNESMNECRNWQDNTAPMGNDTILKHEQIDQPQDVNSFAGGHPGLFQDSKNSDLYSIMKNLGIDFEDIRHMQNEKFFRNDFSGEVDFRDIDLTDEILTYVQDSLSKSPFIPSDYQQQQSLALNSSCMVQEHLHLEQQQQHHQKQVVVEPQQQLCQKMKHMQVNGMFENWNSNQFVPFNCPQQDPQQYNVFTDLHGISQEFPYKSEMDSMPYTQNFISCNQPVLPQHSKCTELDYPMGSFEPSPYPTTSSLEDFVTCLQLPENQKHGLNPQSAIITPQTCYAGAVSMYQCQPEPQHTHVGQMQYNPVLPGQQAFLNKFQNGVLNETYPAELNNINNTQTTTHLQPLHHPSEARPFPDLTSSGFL
AHR act confirm = human AHR activation, confirmation | 2,300 tested, 87% active | human cells, AHR-responsive luciferase reporter, luminescence | shares compounds with AHR act | activation, % at 9 µM; in the data active = activation above about 49%;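 note: HepG2 hepatoma cells carrying a DRE-driven firefly luciferase reporter; 0% = vehicle wells and 100% = reference agonist wells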
PXR counter = counter-screen for AHR activators: human PXR activators; activation, % at 11.6 µM; shares compounds with AHR act; cell-based PXR reporter, luciferase luminescence; 2,300 tested, 88% active; in the data active = activation above about 11%;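 note: human hepatoma DPX-2 cells expressing full-length human PXR; 0% = DMSO and 100% = reference agonist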
DAX1 inh confirm = confirmation of human DAX1 (NR0B1) inhibitors; shares compounds with DAX1 inh-1; AID 652134; inhibition, % at 6.8 µM; 2,400 tested, 87% active; HEK293T StAR-promoter luciferase reporter, SF-1/DAX-1 repression;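 active = inhibition above the average of every tested compound plus 3 SD, cut at about 3.8% in these data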;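 note: 0% = DAX-1 cells with DMSO and 100% = no DAX-1 control cells with DMSO; active compounds raise luminescence by relieving repression of the StAR reporter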
SF1 AF2mut Luc = counter-screen for DAX1 inhibitors: nonselective inhibitors with SF-1 AF2 mutant; inhibition, % at 6.8 µM; shares compounds with DAX1 inh-1; 2,400 tested, 78% active; HEK293 StAR-luciferase, luminescence;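 active = inhibition above the mean of all tested compounds plus 3 SD, cut at about 3% in these data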;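 note: 0% = DAX-1 transfected cells with DMSO and 100% = cells without DAX-1 with DMSO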
LXR ag = activates human LXR-beta, counter-screen for hcDAF-12 agonists | 3,400 tested, under 10 active | HEK293 Gal4-LXR tk-luc reporter, luminescence, 24 h; normalized: DMSO 0%, positive control 100% | activation, % at 6.8 µM | shares compounds with hcDAF12 agonist;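 active = mean percent activation of the reporter above a cutoff set as the average over tested compounds plus their standard deviation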
hcDAF12 ag = hcDAF-12 agonism, confirmation assay. shares compounds with hcDAF12 agonist. 3,400 tested, 61% active. HEK293 hcDAF-12 lit1-tk-luc reporter, luminescence; % of Δ7-dafachronic acid response. activation, % at 6.8 µM;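 active = mean activation across triplicate tests above the threshold derived from the earlier primary screen, cut at about 5.5% in these data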;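 note: 0% = DMSO only wells and 100% = 3 µM Δ7-dafachronic acid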
* hit, by the source's call; nt = not tested or not shown. Shown are actives, neighbours in structure and some others; about 5.7% of the full set was active somewhere.

SMILES	DAX1 inh-1	hcDAF12 agonist	ssDAF-12 act	DAX1 inh-2	hgDAF12 agonist	AHR act	AHR act confirm	PXR counter	DAX1 inh confirm	SF1 AF2mut Luc	others
COC(=O)[C@]12C[C@H](CC(=O)N3CCCCC3)C(=O)N(CCC3=CCCCC3)C1=C[C@H](COCc1ccccc1)O[C@@H]2C	0	-3	-1	nt	0	nt	nt	nt	nt	nt
O=C(CSc1ccc(-c2ccccn2)nn1)Nc1ccc(F)cc1F	-1	1	-1	1	1	9	nt	nt	nt	nt
CC(C)Sc1nnc(NC(=O)c2ccc3c(c2)OCO3)s1	5.3*	0	1	1	4	110*	47	27*	7.7*	4.4*
COC(=O)C[C@H]1C[C@H]2c3cc(NC(=O)C4CCOCC4)ccc3O[C@H]2[C@@H](CO)O1	0	0	-1	1	4	nt	nt	nt	nt	nt
O=C(c1c(F)cccc1F)N1CCC(O)(c2ccc(F)cc2)CC1	1	-2	-1	1	1	1	nt	nt	nt	nt
COCCNC(=O)c1c(N)[nH]c(C(=O)c2ccc(Br)cc2)c1-c1c(OC)ccc2ccccc12	nt	-2	-1	nt	2	nt	nt	nt	nt	nt
Brc1cccc(-c2nnc(-c3ccccc3)o2)c1	3.9*	11*	1.6*	4	10*	121*	134*	28*	nt	nt	LXR ag=2;hcDAF12 ag=11*
COCC(=O)Nc1nnc(-c2ccc(C(C)(C)C)cc2)s1	4.8*	10*	0	4	19*	86*	99*	30*	14*	7.4*	LXR ag=1;hcDAF12 ag=6.2*
Cc1cccc(Nc2nc(-c3cccs3)cs2)n1	3	20*	4.0*	4.7*	17*	87*	161*	21*	nt	nt	LXR ag=2;hcDAF12 ag=17*
CC(=O)Nc1c(C(=O)Nc2ccc3c(c2)OCO3)oc2ccccc12	2	7.6*	1	3	9	113*	147*	35*	nt	nt	LXR ag=1;hcDAF12 ag=6.8*
CCS(=O)(=O)NCc1cn2c(C)csc2n1	-1	3	0	0	1	2	nt	nt	nt	nt
Cc1ccc2[nH]c(-c3ccccc3)cc(=O)c2c1	3	13*	3.5*	1	5	135*	34	57*	nt	nt	LXR ag=1;hcDAF12 ag=5
Cc1ccccc1S(=O)(=O)Oc1cccc2c(O)cccc12	0	5	-1	0	0	3	nt	nt	nt	nt
Cc1ccc(C(=O)N2CCc3ccccc32)cc1	1	5	0	1	9	26	nt	nt	nt	nt
CCn1c(SCc2nc3sc(C(=O)O)c(C)c3c(=O)[nH]2)nnc1-c1ccc(Cl)cc1	1	-1	0	1	6	-1	nt	nt	nt	nt
Cn1nccc1C(=O)Nc1ccc2c(c1)OCO2	4.7*	2	-1	0	9	104*	60*	19*	5.8*	3.9*
COc1ccccc1-c1nc(-c2ccccn2)no1	3	8.6*	0	-3	8	113*	118*	6	nt	nt	LXR ag=1;hcDAF12 ag=10*
O=c1cc[nH]c2c1ccc1c(=O)cc[nH]c12	1	4	-1	0	3	4	nt	nt	nt	nt
O=[N+]([O-])c1ccc(SCc2ccncc2)nc1	-1	0	-1	-1	1	1	nt	nt	nt	nt
